Source: PubChem BioAssay AID1159580 (chemical genetic matrix, 2015)
About 2,000 (36%) of roughly 5,500 compounds were called active. Inconclusive results (about 18%) are left out. Cut-off read from the data, not from the text of the source: active = normalized growth mostly below about 0.91 (no sharp cut-off); inconclusive = no clear call, values can overlap the other calls; inactive = mostly above about 0.92. Some of the results follow.

Assay: chemical genetic growth profiling, strain panel (AID 1159580);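 note: tested at 20 µM; growth read once vehicle control cultures reached saturation at 30 °C; 1 = growth at the plate median or of vehicle wells; lower values mean less growth of the strain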
Conditions: growth OD

Measured: normalized growth

CCCCCCCCCCCCCCCC[N+](C)(C)C
active: S. cerevisiae deletion strains, locus YJR075W, strain HOC1, stronger effect = lower value 0.0608 | S. cerevisiae deletion strains, locus YKL009W, strain mrt4, stronger effect = lower value 0.126 | S. cerevisiae deletion strains, locus YKL068W, stronger effect = lower value 0.057 | S. cerevisiae deletion strains, locus YKL085W, strain MDH1 (second series), stronger effect = lower value 0.0537 | S. cerevisiae deletion strains, locus YKL085W, strain MDH1, stronger effect = lower value 0.0537 | S. cerevisiae deletion strains, locus YKL160W, strain elf1, stronger effect = lower value 0.0583 | S. cerevisiae deletion strains, locus YKL190W, strain CNB1, stronger effect = lower value 0.0478 | S. cerevisiae deletion strains, locus YKR001C, strain vps1, stronger effect = lower value 0.0609 | S. cerevisiae deletion strains, locus YKR026C, strain gcn3, stronger effect = lower value 0.0627 | S. cerevisiae deletion strains, locus YKR091W, strain srl3, stronger effect = lower value 0.0569 | S. cerevisiae deletion strains, locus YLL001W, strain dnm1, stronger effect = lower value 0.0599 | S. cerevisiae deletion strains, locus YLL026W, stronger effect = lower value 0.0546 | S. cerevisiae deletion strains, locus YLL041C, strain sdh2, stronger effect = lower value 0.0568 | S. cerevisiae deletion strains, locus YLR027C, strain aat2, stronger effect = lower value 0.0555 | S. cerevisiae deletion strains, locus YLR039C, strain RIC1, stronger effect = lower value 0.0825 | S. cerevisiae deletion strains, locus YLR058C, strain SHM2, stronger effect = lower value 0.0453 | S. cerevisiae deletion strains, locus YLR102C, strain apc9, stronger effect = lower value 0.0605 | S. cerevisiae deletion strains, locus YLR113W, strain HOG1, stronger effect = lower value 0.113 | S. cerevisiae deletion strains, locus YLR221C, strain rsa3, stronger effect = lower value 0.0541 | S. cerevisiae deletion strains, locus YLR258W, strain gsy2, stronger effect = lower value 0.0561 | S. cerevisiae deletion strains, locus YLR262C, strain YPT6 (second series), stronger effect = lower value 0.0788 | S. cerevisiae deletion strains, locus YLR262C, strain YPT6, stronger effect = lower value 0.0977 | S. cerevisiae deletion strains, locus YLR268W, strain sec22, stronger effect = lower value 0.0658 | S. cerevisiae deletion strains, locus YLR320W, strain mms22, stronger effect = lower value 0.0733 | S. cerevisiae deletion strains, locus YLR330W, strain CHS5, stronger effect = lower value 0.0514 | S. cerevisiae deletion strains, locus YLR342W, strain FKS1 (second series), stronger effect = lower value 0.0636 | S. cerevisiae deletion strains, locus YLR342W, strain FKS1, stronger effect = lower value 0.0598 | S. cerevisiae deletion strains, locus YLR357W, strain rsc2, stronger effect = lower value 0.103 | S. cerevisiae deletion strains, locus YLR370C, strain arc18, stronger effect = lower value 0.061 | S. cerevisiae deletion strains, locus YLR371W, strain rom2, stronger effect = lower value 0.0606 | S. cerevisiae deletion strains, locus YLR384C, strain iki3, stronger effect = lower value 0.0599 | S. cerevisiae deletion strains, locus YLR418C, strain cdc73, stronger effect = lower value 0.0891 | S. cerevisiae deletion strains, locus YML016C, strain PPZ1, stronger effect = lower value 0.0596 | S. cerevisiae deletion strains, locus YML032C, strain rad52, stronger effect = lower value 0.0653 | S. cerevisiae deletion strains, locus YML120C, strain ndi1, stronger effect = lower value 0.0558 | S. cerevisiae deletion strains, locus YML124C, strain tub3, stronger effect = lower value 0.0593 | S. cerevisiae deletion strains, locus YMR058W, strain fet3, stronger effect = lower value 0.0569 | S. cerevisiae deletion strains, locus YMR078C, strain ctf18, stronger effect = lower value 0.0689 | S. cerevisiae deletion strains, locus YMR125W, strain sto1, stronger effect = lower value 0.0643 | S. cerevisiae deletion strains, locus YMR129W, stronger effect = lower value 0.0561 | S. cerevisiae deletion strains, locus YMR205C, strain PFK2, stronger effect = lower value 0.0755 | S. cerevisiae deletion strains, locus YMR223W, strain ubp8, stronger effect = lower value 0.0626 | S. cerevisiae deletion strains, locus YMR231W, strain pep5, stronger effect = lower value 0.0651 | S. cerevisiae deletion strains, locus YMR263W, strain SAP30, stronger effect = lower value 0.0582 | S. cerevisiae deletion strains, locus YMR307W, strain GAS1, stronger effect = lower value 0.119 | S. cerevisiae deletion strains, locus YNL067W, strain RPL9B, stronger effect = lower value 0.0498 | S. cerevisiae deletion strains, locus YNL071W, strain lat1, stronger effect = lower value 0.0578 | S. cerevisiae deletion strains, locus YNL128W, strain TEP1, stronger effect = lower value 0.0627 | S. cerevisiae deletion strains, locus YNL153C, strain GIM3, stronger effect = lower value 0.0486 | S. cerevisiae deletion strains, locus YNL183C, strain NPR1, stronger effect = lower value -0.00175 | S. cerevisiae deletion strains, locus YNL209W, strain ssb2, stronger effect = lower value 0.0612 | S. cerevisiae deletion strains, locus YNL233W, strain BNI4, stronger effect = lower value 0.053 | S. cerevisiae deletion strains, locus YNL248C, strain rpa49, stronger effect = lower value 0.0567 | S. cerevisiae deletion strains, locus YNL250W, strain rad50, stronger effect = lower value 0.0666 | S. cerevisiae deletion strains, locus YNL271C, strain bni1, stronger effect = lower value 0.0608 | S. cerevisiae deletion strains, locus YNL298W, strain CLA4, stronger effect = lower value 0.0592 | S. cerevisiae deletion strains, locus YNL307C, strain MCK1, stronger effect = lower value 0.0664 | S. cerevisiae deletion strains, locus YNL322C, strain KRE1 (second series), stronger effect = lower value 0.0599 | S. cerevisiae deletion strains, locus YNL322C, strain KRE1, stronger effect = lower value 0.0495 | S. cerevisiae deletion strains, locus YNR049C, strain mso1, stronger effect = lower value 0.0575 | S. cerevisiae deletion strains, locus YNR052C, strain pop2, stronger effect = lower value 0.0593 | S. cerevisiae deletion strains, locus YOL006C, strain TOP1, stronger effect = lower value 0.0794 | S. cerevisiae deletion strains, locus YOL012C, strain htz1 0.179 | S. cerevisiae deletion strains, locus YOL147C, strain pex11, stronger effect = lower value 0.0577 | S. cerevisiae deletion strains, locus YOR001W, strain rrp6, stronger effect = lower value 0.0595 | S. cerevisiae deletion strains, locus YOR061W, strain CKA2, stronger effect = lower value 0.0395 | S. cerevisiae deletion strains, locus YOR069W, strain VPS5, stronger effect = lower value 0.0494 | S. cerevisiae deletion strains, locus YOR070C, strain gyp1, stronger effect = lower value 0.0582 | S. cerevisiae deletion strains, locus YOR080W, strain dia2, stronger effect = lower value 0.0639 | S. cerevisiae deletion strains, locus YOR083W, strain WHI5, stronger effect = lower value 0.0574 | S. cerevisiae deletion strains, locus YOR106W, strain vam3, stronger effect = lower value 0.0616 | S. cerevisiae deletion strains, locus YOR136W, strain idh2, stronger effect = lower value 0.0711 | S. cerevisiae deletion strains, locus YOR144C, strain elg1, stronger effect = lower value 0.0571 | S. cerevisiae deletion strains, locus YOR184W, strain ser1, stronger effect = lower value 0.0671 | S. cerevisiae deletion strains, locus YOR231W, strain MKK1, stronger effect = lower value 0.0937 | S. cerevisiae deletion strains, locus YOR265W, strain rbl2, stronger effect = lower value 0.0534 | S. cerevisiae deletion strains, locus YOR270C, strain vph1, stronger effect = lower value 0.0651 | S. cerevisiae deletion strains, locus YOR290C, strain snf2, stronger effect = lower value 0.0594 | S. cerevisiae deletion strains, locus YOR316C, strain cot1, stronger effect = lower value 0.0575 | S. cerevisiae deletion strains, locus YPL051W, strain arl3, stronger effect = lower value 0.0558 | S. cerevisiae deletion strains, locus YPL055C, strain LGE1, stronger effect = lower value 0.0731 | S. cerevisiae deletion strains, locus YPL078C, strain atp4, stronger effect = lower value 0.0629 | S. cerevisiae deletion strains, locus YPL106C, strain sse1, stronger effect = lower value 0.0805 | S. cerevisiae deletion strains, locus YPL240C, strain hsp82, stronger effect = lower value 0.0545 | S. cerevisiae deletion strains, locus YPL241C, strain CIN2, stronger effect = lower value 0.0519 | S. cerevisiae deletion strains, locus YPL256C, strain CLN2, stronger effect = lower value 0.107 | S. cerevisiae deletion strains, locus YPR119W, strain clb2, stronger effect = lower value 0.0613 | S. cerevisiae deletion strains, locus YPR141C, strain kar3, stronger effect = lower value 0.0706 | S. cerevisiae deletion strains, locus YPR163C, strain tif3, stronger effect = lower value 0.0686 | S. cerevisiae deletion strains, locus YPR167C, strain met16, stronger effect = lower value 0.0617 | S. cerevisiae deletion strains, strain wtn01, stronger effect = lower value 0.0595 | S. cerevisiae strains, strain wild type, stronger effect = lower value 0.0507
